In PMC4552634, “A New Set of Chemical Starting Points with Plasmodium falciparum Transmission-Blocking Potential for Antimalarial Drug Discovery” (PLoS ONE, 2015):
Hit rate of the full screen: of about 13,000 compounds, about 3,200 (25%) showed an effect of 50% or more. This is one part of the list.

System: P. falciparum stage V gametocytes
Set-up: BacTiter-Glo ATP luminescence viability of purified stage V gametocytes in 384-well plates, per cent inhibition versus DMSO
Details: 48 h, 5 µM; inhibitor

Row | SMILES | % Inhibition [%]
1 | Cc1c(C(C)(C)C)ccc2nc(N)nc(N)c12 [TCMDC-137831] | -39.39
2 | COc1ccc(CNC(=O)NC2CCN(c3ccnc(Nc4ccc(OC)cc4)n3)C2)cc1 (stereo not drawn) [TCMDC-133607] | 11.17
3 | CC(C)c1sc(N2CCN(C)CC2)nc1C(=O)NCCc1cccc(Cl)c1 [TCMDC-134297] | 6.593
4 | O=C(Nc1cccc(-c2csc(-c3ccccc3)n2)c1)c1cccs1 [TCMDC-123904] | 22.98
5 | COc1cc(F)c2ncc(F)c([C@@H](O)CN3CCC(NCc4cc5c(cn4)OCCO5)CC3)c2c1 [TCMDC-135378] | -21.41
6 | O=C(Nc1cccc(-c2cccc(-c3nc4ccccc4[nH]3)c2)c1)c1ccoc1 [TCMDC-136840] | 9.278
7 | COc1ccc(Nc2nccc(-c3ccc4c(-c5ccsc5)cnc(N)c4c3)n2)cc1 [TCMDC-135552] | 9.815
8 | CC1(C)N=C(N)NC(NOCC=Cc2ccccc2)=N1 [TCMDC-131690] | -2.035
9 | CCOc1ccc(Cc2c(C)nc3nc(N)nc(N)c3c2C)cc1 [TCMDC-137655] | 8.912
10 | CCCc1cc(Cc2cnc(N)nc2N)cc2c1OC(C)(C)C2 [TCMDC-138049] | -0.08597
11 | O=C(Nc1cccc(-c2cc(-c3c(Cl)cccc3Cl)no2)c1)c1cncc(-c2cccs2)c1 [TCMDC-136736] | -10.57
12 | CC(C)CCn1c(Sc2ccc(C#N)c([N+](=O)[O-])c2)nnc1-c1ccc(Cl)cc1 [TCMDC-135596] | 54.47
13 | Cc1nc(N)nc(N)c1OCCCOc1cccc(Cl)c1Cl [TCMDC-131369] | -7.285
14 | O=C(Nc1cc(Cl)ccc1O)c1cnn2c(C(F)(F)F)cc(-c3cccs3)nc12 [TCMDC-125807] | -56.02
15 | Cc1cc(NC(=O)[C@@H](Nc2ccc(C#N)c3ccccc23)C2CCCCC2)ccc1F [TCMDC-136635] | -42.79
16 | CN1CCN(CCNc2c3ccccc3nc3ccc4ccccc4c23)CC1 [TCMDC-137724] | 54.46
17 | O=C(CNc1ccncc1)c1c[nH]c2ccccc12 [TCMDC-124024] | 4.031
18 | Cc1cc(N[C@@H](Cc2ccccc2)C(=O)NCc2cccc(F)c2)nc(NCCc2cccs2)n1 [TCMDC-134812] | 147.6
19 | O=C(Nc1cccc(C(F)(F)F)c1)Nc1nc2ccc([N+](=O)[O-])cc2s1 [TCMDC-123631] | 27.05
20 | CCNc1cc(C)nc(Nc2ccc(NS(=O)(=O)c3ccccc3)cc2)n1 [TCMDC-124954] | -28.24
21 | COc1ccccc1CCNc1nc(C)cc(N[C@@H](Cc2ccccc2)C(=O)NCc2cccc(F)c2)n1 [TCMDC-134893] | 92.55
22 | Cc1[nH]c(C)c(-c2ccc(-c3ccc(Cl)cc3)cc2)c(=O)c1Cl [TCMDC-137416] | 50.46
23 | CS(=O)(=O)NCCCNCc1ccc(-c2cccc(-c3nc4ccc(F)cc4[nH]3)c2)cc1 [TCMDC-133077] | 6.508
24 | O=C(Nc1cc(C(F)(F)F)cc(C(F)(F)F)c1)NC(CCCN1CCC2(CC1)OCc1ccccc12)c1ccc(Cl)c(Cl)c1 (stereo not drawn) [TCMDC-141899] | -60.02

Row | SMILES | % Inhibition [%]
25 | COC(=O)c1cc2cccc(NC[C@@H](C)NC[C@H](O)c3cccc(Cl)c3)c2[nH]1 [TCMDC-137770] | 45
26 | Fc1cccc(Cl)c1-c1nc(NCCC(c2ccccc2)c2ccccc2)no1 [TCMDC-134175] | -12.09
27 | N#Cc1c(N)n(CCc2ccc(F)cc2)c2nc3ccccc3nc12 [TCMDC-125779] | 44.22
28 | CC(C)CN(c1nc(C(=O)NNC(=O)[C@H](CC2CC2)NC(=O)c2cc3cc(OCCN4CCCCC4)ccc3o2)cs1)C1CC1 [TCMDC-139232] | 55.6
29 | c1ccc(CN2CCC(NCc3ccc(-c4cncc5ccccc45)cc3)CC2)cc1 [TCMDC-134153] | 14.12
30 | Clc1ccc(OCc2ccccc2)c(-c2nc(-c3nc4ccc(Cl)cc4[nH]3)cs2)c1 [TCMDC-136728] | -8.781
31 | O=[N+]([O-])c1cc(/C=N/Nc2nc3ccccc3[nH]2)ccc1O [TCMDC-139076] | 6.997
32 | CN(c1ccc(NC(=O)c2ccc(F)cc2)cc1)C1CCN(Cc2cccc(F)c2)C1 (stereo not drawn) [TCMDC-135003] | -17.16
33 | COc1ccc(Nc2nccc(N3CCC(NC(=O)c4cc5ccccc5s4)C3)n2)cc1 (stereo not drawn) [TCMDC-133614] | -3.392
34 | Nc1cc(-c2ccc3c(N)nccc3c2)ccc1Cl [TCMDC-136895] | -23.38
35 | CC(C)n1ncc2c(C(=O)N3CCCCCC3)cc(-c3ccccc3)nc21 [TCMDC-125259] | 6.769
36 | O=C(/C=C/c1cccc2c1OCO2)Nc1ccnc2ccncc12 [TCMDC-139845] | -12.08
37 | CN(C)c1cccc(-c2cnc3ccc(NCc4cccc(Cl)c4)nn23)c1 [TCMDC-136673] | 81.33
38 | O=C(Nc1ccc(C(F)(F)F)cc1)NC1CCN(CCCCCNC(=O)C2CC2c2ccc(Cl)c(Cl)c2)CC1 (stereo not drawn) [TCMDC-136256] | 4.226
39 | CC(=O)N[C@@H]1c2cc(C(C)=O)ccc2OC(C)(C)[C@@H]1O [TCMDC-139001] | 15.15
40 | C=CCn1c(Sc2ccc(C#N)c([N+](=O)[O-])c2)nnc1-c1ccc(OC)cc1 [TCMDC-135605] | 28.83
41 | COc1ccc(C=CC(=O)NC2CCC(CN3CCC(c4c[nH]c5ccccc45)CC3)CC2)cc1OC (stereo not drawn) [TCMDC-139932] | 100.6
42 | O=C(CCc1cnc[nH]1)Nc1ccc(-c2ccc(-c3nc4ccc(F)cc4[nH]3)cc2)cc1 [TCMDC-136776] | 4.733
43 | CN(C)c1ccc(CN2CCC(NC(=O)c3ccc(-c4cccc(C(F)(F)F)c4)s3)CC2)cc1 [TCMDC-134325] | -44.98
44 | O=C(NC1CCN(CCCc2ccccc2)CC1)c1ccc(-c2cccc(C(F)(F)F)c2)s1 [TCMDC-134323] | -38.84
45 | c1ccc(CN2CCCN(c3ccc4c(c3)CCN(Cc3ccc(-c5ncc[nH]5)cc3)CC4)CC2)cc1 [TCMDC-136549] | 6.085
46 | CCCNS(=O)(=O)c1ccc(NC(=O)C(C)Oc2ccc([N+](=O)[O-])cc2)cc1 (stereo not drawn) [TCMDC-125122] | 65.91
47 | COc1ccc(CNCCCCCNCc2ccc(Cl)c(Cl)c2)cc1Cl [TCMDC-140365] | 23.3
48 | COc1ccc(NC(=O)[C@H](Cc2ccccc2)Nc2cc(C)nc(NCCc3cccs3)n2)cc1 [TCMDC-134873] | 39.58

Row | SMILES | % Inhibition [%]
49 | COc1cc(Br)c(S(=O)(=O)n2cc(CN3CCC(N)CC3)c3cc(Cl)ccc32)cc1OC [TCMDC-136384] | 95.22
50 | CCCOc1cccc(C(=O)N[C@@H](Cc2ccccc2)[C@H](O)CNCc2ccccc2OC)c1 [TCMDC-136706] | 81.52
51 | CC(C)(C)OC(=O)c1c(NC(=O)/C=C/c2ccc(O)c(O)c2)sc2c1CCCC2 [TCMDC-131558] | -45.09
52 | O=C(/C=C/c1cc(C(F)(F)F)ccc1F)NC1CCC(CN2CCC(c3c[nH]c4ccccc34)CC2)CC1 (stereo not drawn) [TCMDC-139855] | -4.527
53 | CN(C)Cc1cccc(-c2ccc(Nc3nccc(NCC(O)c4ccccc4)n3)cc2)c1 (stereo not drawn) [TCMDC-136470] | 73.29
54 | Cc1ccc(NC(=O)c2ccc(CN3CCCN(Cc4cccc(O)c4)CC3)cc2)cc1C [TCMDC-136427] | 11.16
55 | O=C(NC(Nc1ccc([N+](=O)[O-])cc1)C(Cl)(Cl)Cl)c1cccc(Cl)c1 (stereo not drawn) [TCMDC-124129] | 26.63
56 | CC(C)CCNc1nc(NCCCc2ccccc2)c2cc(O)ccc2n1 [TCMDC-138381] | 95.75
57 | CO/C(=C\C=C\c1cc2cc(Cl)c(Cl)cc2[nH]1)C(=O)NCCCCN1CCN(c2ccccc2OC)CC1 [TCMDC-139178] | -64.2
58 | COc1cccc(OCC2CCCN(CCCCNC(=O)c3ccc(NC(=O)c4ccc(Cl)cc4)cc3)C2)c1 (stereo not drawn) [TCMDC-138269] | 92.38
59 | COCc1cc(C)nc2sc(C(=O)Nc3cc(C(C)(C)C)ccc3O)c(N)c12 [TCMDC-125131] | 1.168
60 | O=S(=O)(c1csc2ccccc12)N(CCC(O)(C(F)(F)F)C(F)(F)F)Cc1cccc(O)c1 [TCMDC-133478] | 82.79
61 | CCc1cccc(OCCCON2C(N)=NC(N)=NC2(C)C)c1 [TCMDC-131306] | 2.586
62 | Cc1ccc(NC(=O)N2CCN(CCCCCNC(=O)/C=C/c3ccc(Cl)c(Cl)c3)CC2)cc1C [TCMDC-135732] | -3.92
63 | CC1CCN(CC[C@H]2CCCN2S(=O)(=O)c2cccc(NC(=O)Nc3ccc(C(F)(F)F)cc3)c2)CC1 [TCMDC-141021] | -52.23
64 | CNC(=O)NC1=NC(C)(C)N(OCCCOc2cc(Cl)c(Cl)cc2Cl)C(N)=N1 [TCMDC-131701] | 9.937
65 | CCCC(C)c1cnc2nc(N)nc(N)c2c1C (stereo not drawn) [TCMDC-137924] | 4.639
66 | C/C=C/C=C/C1=NCCc2cc(OCCC)ccc21 [TCMDC-137442] | 112.8
67 | CCN(CC)CCCC(C)Nc1c2ccc(Cl)cc2nc2ccc(OC)cc12 (stereo not drawn) [TCMDC-125480] | 101
68 | c1cc(CNCc2ccc3c(c2)OCO3)cc(-c2cccc(CNc3ccc4ncccc4c3)c2)c1 [TCMDC-140721] | -2.829
69 | O=C(NCc1cccc(Cl)c1)c1ccc(CNC2CCN(Cc3ccccc3)CC2)cc1 [TCMDC-140785] | 24.82
70 | Nc1cc(-c2ccc(Br)cc2O)nc2ccccc12 [TCMDC-138932] | 61.65
71 | O=C(/C=C/c1ccc([N+](=O)[O-])cc1)N1CCC(NS(=O)(=O)c2ccc(Br)cc2)CC1 [TCMDC-139442] | 11.64
72 | COc1ccc(CCON2C(N)=NC(N)=NC2(C)C)cc1OC [TCMDC-131738] | -1.929
